In PubChem BioAssay (NCATS):
Where “and” joins values, the source holds several entries; their conditions need not be identical. Equal entries are not always repeated. Results filed as inconclusive are left out. Calls of active or inactive are those of the source. Calls follow the shape of the dose curve; as a rule, active = well fitted curve in the direction sought with a large enough effect; inconclusive = small, poorly fitted or top-dose-only effect, or another doubt; inactive = no such curve, though single readings can be large; an effect the other way counts as inactive or inconclusive.

Tests used:
[1] = qHTS of pediatric cancer cell lines to identify multiple opportunities for drug repurposing: Primary screen for LAN-5 cells (AID 1347100); also: potency is read from the fitted curve at half-maximal effect
Outline: (§1)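 Viability after 48 h compound treatment at 37C, 500-1,000 cells/well, read as ATP luminescence with CellTiter-Glo. Primary screens used 11-point (MIPE, 0.78 nM-46 µM) or 8-point (NPC, 0.59 nM-46 µM) final concentrations; follow-up screens used 11-point dilutions.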

[2] = qHTS of pediatric cancer cell lines to identify multiple opportunities for drug repurposing: Primary screen for BT-12 cells (AID 1347101); also: nearly all actives have a fitted effect of over 25% in size; also: potency is read from the fitted curve at half-maximal effect
Outline: (§2)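 Cells (500-1,000/well) rested 5 h, then received compounds for 48 h; metabolically active cells were measured by CellTiter-Glo luminescence. Final concentrations spanned up to 46 µM (MIPE, 11-point) or 0.59 nM-46 µM (NPC, 8-point) in primary screens, 11-point in follow-ups.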

[3] = qHTS of pediatric cancer cell lines to identify multiple opportunities for drug repurposing: Primary screen for Rh18 cells (AID 1347102); also: nearly all actives have a fitted effect of over 65% in size; also: potency is read from the fitted curve at half-maximal effect
Outline: as §1

[4] = qHTS of pediatric cancer cell lines to identify multiple opportunities for drug repurposing: Primary screen for OHS-50 cells (AID 1347103); also: nearly all actives have a fitted effect of over 40% in size; also: potency is read from the fitted curve at half-maximal effect
Outline: as §2

[5] = qHTS of pediatric cancer cell lines to identify multiple opportunities for drug repurposing: Primary screen for RD cells (AID 1347104); also: nearly all actives have a fitted effect of over 55% in size; also: potency is read from the fitted curve at half-maximal effect
Outline: (§3)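 Viability was measured as metabolically active cells after 48 hours of treatment, read by CellTiter-Glo luminescence. Compounds were tested at multiple final concentrations, giving concentration-response curves.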

[6] = qHTS of pediatric cancer cell lines to identify multiple opportunities for drug repurposing: Primary screen for MG 63 (6-TG R) cells (AID 1347105); also: nearly all actives have a fitted effect of over 50% in size; also: potency is read from the fitted curve at half-maximal effect
Outline: as §3

[7] = qHTS of pediatric cancer cell lines to identify multiple opportunities for drug repurposing: Primary screen for control Hh wild type fibroblast cells (AID 1347106);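 also: series mostly up to about 46 µM; a drop in luminescence marks cytotoxicity and a rise apparent proliferation; nearly all actives have a fitted effect of over 55% in size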
Outline: as §1

[8] = qHTS of pediatric cancer cell lines to identify multiple opportunities for drug repurposing: Primary screen for Rh41 cells (AID 1347108); also: nearly all actives have a fitted effect of over 70% in size; also: potency is read from the fitted curve at half-maximal effect
Outline: as §3

[9] = qHTS of pediatric cancer cell lines to identify multiple opportunities for drug repurposing: Primary screen for Rh30 cells (AID 1347107); also: series mostly up to about 46 µM; nearly all actives have a fitted effect of over 75% in size
Outline: as §1

[10] = qHTS of pediatric cancer cell lines to identify multiple opportunities for drug repurposing: Confirmatory screen for NB1643 cells (AID 1347109); also: nearly all actives have a fitted effect of over 45% in size; also: potency is read from the fitted curve at half-maximal effect
Outline: as §1

Measured: Potency

Cc1cc2c(C(C)C)c(O)c(O)c(C=O)c2c(O)c1-c1c(C)cc2c(C(C)C)c(O)c(O)c(C=O)c2c1O
active: [1] 3.35 µM and 11.8 µM | [2] 13.8 µM and 19.3 µM | [3] 23.5 µM | [4] 11 µM and 19.3 µM | [5] 26.6 µM and 29.6 µM | [6] 21.1 µM and 23.5 µM | [8] 16.8 µM and 18.7 µM
inactive: [7]

CCCC(CCC)C(=O)O
not listed: [5] | [10]
inactive: all other assays above

OCCn1cc(-c2cnc3nnn(Cc4ccc5ncccc5c4)c3n2)cn1
not listed: [8] | [10]
inactive: all other assays above

CCN(CC)CCCC(C)Nc1nc(C)cc(Nc2ccc3nc(C)cc(N)c3c2)n1 (configuration not stated)
not listed: [4] | [10]
inactive: all other assays above

CC(=O)Oc1ccccc1C(=O)O
inactive: [1] | [2] | [3] | [4] | [6] | [7]

NC[C@H](O)c1ccc(O)c(O)c1
not listed: [5] | [10]
inactive: all other assays above

OC(CCN1CCCCC1)(c1ccccc1)C1CC2C=CC1C2 (configuration not stated)
not listed: [10]
inactive: all other assays above

CC(C)NCC(O)COc1ccc(COCCOC(C)C)cc1 (configuration not stated)
not listed: [10]
inactive: all other assays above

COc1ccc([C@@H]2CC(=O)c3c(O)cc(O[C@@H]4O[C@H](CO[C@@H]5O[C@@H](C)[C@H](O)[C@@H](O)[C@@H]5O)[C@@H](O)[C@H](O)[C@@H]4O)cc3O2)cc1O
not listed: [10]
inactive: all other assays above

COc1nc(-c2ccc3c(c2)OCO3)n(-c2ccc(NC(=O)CSc3ccccc3)cc2)n1
not listed: [4] | [10]
inactive: all other assays above

CC(C[N+](C)(C)C)OC(N)=O (configuration not stated)
not listed: [4] | [10]
inactive: all other assays above

O=C(C=Cc1ccc(/C=C/C(=O)Nc2ccc(C3=NCCN3)cc2)cc1)Nc1ccc(C2=NCCN2)cc1
not listed: [5] | [10]
inactive: all other assays above

CC(c1cc2ccccc2s1)N(O)C(N)=O (configuration not stated)
not listed: [10]
inactive: all other assays above

O=C1CCC(N2C(=O)c3ccccc3C2=O)C(=O)N1 (configuration not stated)
not listed: [4] | [10]
inactive: all other assays above

NC(N)=NC(=O)c1nc(Cl)c(N)nc1N
inactive: all assays above

N[C@@H]1CONC1=O
not listed: [10]
inactive: all other assays above

Cc1[nH]c(=O)c(C#N)cc1-c1ccc2nccn2c1
not listed: [5] | [10]
inactive: all other assays above

Nc1ccc(S(=O)(=O)Nc2ccnn2-c2ccccc2)cc1
not listed: [10]
inactive: all other assays above

CNC[C@H](O)c1cccc(O)c1
not listed: [10]
inactive: all other assays above

Cc1[nH]c(=O)c(C#N)cc1-c1ccncc1
not listed: [5] | [10]
inactive: all other assays above

COc1ccc(-c2oc3cc(OC)ccc3c2C(=O)c2ccc(C#N)cc2)cc1
active: [1] 833 nM | [2] 1.09 µM | [4] 968 nM
inactive: [3] | [7] | [9]

CCC(C)(C)C(=O)O[C@H]1C[C@@H](C)C=C2C=C[C@H](C)[C@H](CC[C@@H]3C[C@@H](O)CC(=O)O3)[C@H]21
active: [2] 1.38 µM and 1.93 µM | [3] 8.41 µM and 14.8 µM | [4] 6.17 µM and 10.9 µM | [6] 2.66 µM and 4.69 µM
inactive: [1] | [5] | [7] | [8]

CC(C)(C)NCC(O)c1ccc(O)c(CO)c1 (configuration not stated)
not listed: [5] | [10]
inactive: all other assays above

CN1CCN(CCCN2c3ccccc3Sc3ccc(C(F)(F)F)cc32)CC1
active: [1] 16600 nM | [2] 24.6 µM and 21.7 µM | [4] 27.6 µM and 19.3 µM | [10] 23.3 µM
inactive: [3] | [9] | [8]

NC(=O)c1cnccn1
not listed: [5] | [10]
inactive: all other assays above

Clc1cccc(Cl)c1NC1=NCCN1
not listed: [10]
inactive: all other assays above

C1COC(NC(C2CC2)C2CC2)=N1
not listed: [10]
inactive: all other assays above

CC1(C)SCCN(S(=O)(=O)c2ccc(OCC#CCO)cc2)[C@@H]1C(=O)NO
not listed: [4] | [10]
inactive: all other assays above

O=C(O)COCCN1CCN(C(c2ccccc2)c2ccc(Cl)cc2)CC1 (configuration not stated)
not listed: [10]
inactive: all other assays above

OC(CN1CCC(Cc2ccc(F)cc2)CC1)c1ccc(Cl)cc1 (configuration not stated)
not listed: [4] | [10]
inactive: all other assays above

NS(=O)(=O)c1cc2c(cc1Cl)NC=NS2(=O)=O
not listed: [5] | [10]
inactive: all other assays above

C[C@]12CC[C@H](O)CC1=CC[C@@H]1[C@H]2CC[C@]2(C)C(c3cccnc3)=CC[C@H]12
not listed: [4] | [10]
inactive: all other assays above

Cc1cnc(NC(=O)C2=C(O)c3ccccc3S(=O)(=O)N2C)s1
not listed: [10]
inactive: all other assays above

O=C(O)CCc1ccc(NCc2cccc(Oc3ccccc3)c2)cc1
not listed: [5] | [10]
inactive: all other assays above

CCCc1nc2c(C)cc(-c3nc4ccccc4n3C)cc2n1Cc1ccc(-c2ccccc2C(=O)O)cc1
not listed: [4] | [10]
inactive: all other assays above

Fc1ccc(Cl)cc1-c1nc(Nc2ccncc2)c2nccnc2n1
not listed: [3] | [4] | [10]
inactive: all other assays above

COc1cc2c(cc1OC)CN(CCc1ccc(NC(=O)c3cccc4c(=O)c5cccc(OC)c5[nH]c34)cc1)CC2
inactive: [1] | [2] | [3] | [6] | [7]

C[C@]12CCC(=O)C=C1CC[C@@H]1[C@@H]2[C@@H](O)C[C@@]2(C)[C@H]1CC[C@]2(O)C(=O)CO
not listed: [4] | [5] | [10]
inactive: all other assays above

NCCc1ccc(O)c(O)c1
not listed: [3] | [4] | [10]
inactive: all other assays above

O=C1CCc2cc(OCCCCc3nnnn3C3CCCCC3)ccc2N1
not listed: [3] | [10]
inactive: all other assays above

COc1cc2nccc(Oc3ccc(NC(=O)NC4CC4)c(Cl)c3)c2cc1C(N)=O
active: [1] 372 nM | [2] 6.85 µM | [3] 5.26 µM | [8] 5.9 µM
inactive: [9]

CN(C)C(=O)c1ccc(S(=O)(=O)c2ccc(NC(=O)[C@@](C)(O)C(F)(F)F)c(Cl)c2)cc1
active: [2] 13.7 µM
inactive: [1] | [3] | [7] | [9]

CC(C=CC1=C(C)CCCC1(C)C)=CC=CC(C)=CC(=O)O
inactive: [1] | [2] | [9]
active: [4] 344 nM | [6] 9.35 µM
